# Assay outcomes (PubChem)
# The list is not random: actives were taken first. Their share in the collection is about 2.5%.
# ASK1 primary = inhibitors of human ASK1 kinase; AlphaScreen MKK6 phosphorylation by ASK1, luminescence; inhibition, % at 7.44 µM; hit rate 0.99% among 22,000; AID 1159602; in the data active = inhibition above about 35%;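 note: 0% = median of compound wells and 100% = no enzyme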
# ULK1 inh = inhibitors of human ULK1 kinase | O75385 | AlphaScreen Atg13 phosphorylation by ULK1, luminescence | inhibition, % at 5.96 µM | hit rate 1.9% among 30,000; in the data active = inhibition above about 43%;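 note: 0% = median of compound wells and 100% = no enzyme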
# TruHits interf = interferes with AlphaScreen TruHits signal in ASK1 counter-screen; shares compounds with ASK1 primary; AlphaScreen TruHits beads, signal interference counterscreen; IC50, µM; hit rate 20% among 220;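 active = IC50 of 10 µM or lower in the counterscreen; inactive = IC50 above 10 µM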;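 note: loss of AlphaScreen light from TruHits beads alone with no ASK1 enzyme present; potency of signal reduction so a low IC50 flags an assay artifact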
# Starred values were filed as active, the others as inactive; i = inactive; · = not tested or not shown; ! = not confirmed by another sample.
SMILES,ASK1 primary,ULK1 inh,TruHits interf
c1ccc(CNc2nc(N3CCN(Cc4ccc5c(c4)OCO5)CC3)nc3c2ncn3C2CCCCC2)cc1,6,8,·
Cn1cc(-c2nc(Nc3ccc(-n4cnc(N5CCOCC5)n4)cc3)ncc2F)cn1,-37,19,·
COc1c(-c2cnn(C)c2)ccc2cnc(Nc3ccc(-n4cnc(N5CCOCC5)n4)cc3)nc12,42*,83*,>19
CNC(=O)c1ccccc1Nc1cc(NC(=O)CCc2ccccc2)ncc1C(F)(F)F,16,35,·
c1ccc(N2CCN(c3nc(Nc4ccc(N5CCOCC5)cc4)c4ncn(C5CCCCC5)c4n3)CC2)nc1,44*,64*,>23
O=C(NCCN1CCOCC1)c1cccc(-n2ncc3cc(Nc4ccccc4Cl)ccc32)n1,-14,-9,·
O=C(NCc1ccccc1)c1ccccc1Nc1ccnc(Nc2ccc(N3CCOCC3)cc2)c1,13,2,·
CCNc1ncc(C(=O)NC2CC2)s1,2,-2,·
COC(CNc1cc(-c2cccnc2)nc(-c2ccccc2)n1)OC,·,-4,·
COc1cc(N2CCOCC2)ccc1Nc1cc(NCc2ccccc2)c(C(F)(F)F)cn1,1,18,·
COC(CNc1ncc(-c2cc3ccccc3s2)cn1)OC,·,0,·
CC(C)n1cnc2c(Nc3ccc(N4CCOCC4)cc3)nc(Nc3ccc(-n4ccnc4)cc3)nc21,36*,67*,>19
COc1cc(Nc2nc(NCc3ccc4c(c3)OCO4)nc3nc[nH]c23)cc(OC)c1OC,21,-14,·
CCCNc1nc(N2CCN(c3ccccn3)CC2)nc2c1ncn2-c1ccsc1,16,5,·
CC(C)n1cnc2c(Nc3ccccc3)nc(Nc3ccc(N4CCOCC4)cc3)nc21,47*,31,>20
c1cc(-n2cnc3c(NC4CC4)nc(Nc4ccc(N5CCOCC5)cc4)nc32)cs1,43*,25,>20
c1cnc2ccc(Nc3nc(Nc4ccc(N5CCOCC5)cc4)c4[nH]cnc4n3)cc2c1,41*,-12,>20
CC(C)n1c(Nc2cccc(N(C)C)c2)nc2c(NC3CCN(Cc4ccccc4)CC3)ncnc21,38*,17,>19
COc1cc2nc(Nc3ccc(N4CCOCC4)cc3)nc(NC3CC3)c2cc1OC,43*,17,i
CCN(CC)c1nc(Nc2ccc3c(c2)OCO3)nc(N2CCC(N3CCOCC3)CC2)n1,39*,-10,>20
c1cc(N2CCOCC2)ccc1Nc1nc(NCCN2CCOCC2)c2ncn(C3CCCCC3)c2n1,16,0,·
c1ccc(-n2cnc3c(NCc4cccnc4)nc(Nc4ccc(N5CCOCC5)cc4)nc32)cc1,39*,-1,i
c1ccc(Nc2ccnc(N3CCN(Cc4ccc5c(c4)OCO5)CC3)n2)cc1,9,-17,·
Cc1ccc(-n2c(=O)[nH]c3c(C(=O)Nc4ccc(C)cc4C)cn(C)c3c2=O)cc1,·,2,·
COc1cc2nc(Nc3cccc(N(C)C)c3)nc(Nc3ccc4c(c3)OCO4)c2cc1OC,61*,0,3.6*
SMILES,ASK1 primary,ULK1 inh,TruHits interf
Oc1ccc(CCNc2nc(NC3CCN(Cc4ccccc4)CC3)nc3c2ncn3Cc2ccc(C(F)(F)F)cc2)cc1,39*,-8,>20
CC(=O)Nc1ccc(Nc2nc(Nc3ccc(N4CCOCC4)cc3)nc3c2ncn3C(C)C)cc1,23,16,·
O=C(NCCc1ccc(O)cc1)c1ccc2nc(NCc3cccnc3)sc2c1,-10,-2,·
O=C(Cc1cn(-c2ccc(NCCCN3CCCC3=O)nn2)c2ccccc12)Nc1ccccc1,-3,2,·
CC(=O)c1cccc(-c2nc(NCCO)c3ncn(-c4ccsc4)c3n2)c1,18,5,·
CN(C)c1cccc(Nc2nc(NCCc3ccc(O)cc3)c3ncn(Cc4ccc(C(F)(F)F)cc4)c3n2)c1,37*,32,>19
c1cncc(CNc2nc(N3CCOCC3)nc3c2ncn3C2CCCCC2)c1,-12,2,·
CN(C)c1cccc(Nc2nc(NCCc3ccc(O)cc3)c3ncn(C4CCCCC4)c3n2)c1,38*,21,>20
Cc1cccc(CNC(=O)Nc2ccc(-c3cn[nH]c3)cc2)c1,2,8,·
c1cc(-n2cnc(N3CCOCC3)n2)ccc1Nc1ncc2cc(-c3cn[nH]c3)ccc2n1,9,11,·
Cc1nc(C)n(-c2ccc(Nc3nc(-c4cnn(C)c4)cc(N4CCOCC4)n3)cc2)n1,5,1,·
FC(F)(F)c1cc(-c2ccnc(Nc3ccc(N4CCOCC4)cc3)n2)cc(N2CCOCC2)c1,45*,16,>19
COc1ccc(-c2cc(NCCOc3ccccc3)ncn2)cc1,-2,-16,·
COc1ccc(CCNc2ccnc(Nc3ccc(N4CCOCC4)cc3)n2)cc1,43*,8,i
Cc1cccc(NC(=O)Cc2ccc(Cl)s2)n1,·,-21,·
OC1CCC(Nc2nc(Nc3ccccc3)c3ncn(-c4ccccc4)c3n2)CC1 (stereo not given),-1,3,·
CCCNc1nc(Nc2nc3ccccc3n2C)nc2c1ncn2CCN1CCCC1=O,-14,1,·
CC(=O)c1cccc(-c2nc(NCCc3ccc(O)cc3)c3ncn(-c4ccccc4)c3n2)c1,10,-37,·
Cc1cc(Nc2ccc(OCCN3CCCCC3)cc2)nc(-c2cccc(OC(F)(F)F)c2)n1,-12,-23,·
Cc1nn(C)c(C)c1-c1cc(NCc2ccccc2)ncn1,-8,-25,·
COc1ccc(-c2nc(Nc3ccc(N4CCOCC4)cc3)c3ncn(C(C)C)c3n2)cc1,33,18,·
O=C(Nc1ccc(Oc2ccccc2)cc1)c1cnc(-c2ccc(N3CCOCC3)nc2)s1,-12,-1,·
Cc1ncn(-c2ccc(Nc3nccc(-c4ccc(C#N)c(N5CCCC(O)C5)c4)n3)cc2)n1 (stereo not given),12,3,·
c1ccc(Nc2cc(-c3ccnc(Nc4ccc(N5CCOCC5)cc4)c3)nn2-c2ccccc2)cc1,41*,-14,>19
Nc1ccnc(N2CCC(N3CCOCC3)CC2)n1,1,-2,·
SMILES,ASK1 primary,ULK1 inh,TruHits interf
CC(C)n1cnc2c(NCc3cccc(C(F)(F)F)c3)nc(Nc3ccc(N4CCOCC4)cc3)nc21,55*!,-12,6.4*
COc1cc(NC(=O)c2ccc([N+](=O)[O-])cc2[N+](=O)[O-])c(OC)cc1Cl,·,-3,·
NC(=O)c1ccc(-c2cccc(C(=O)NC3CCN(Cc4ccccc4)CC3)c2)cc1,-3,-12,·
c1cnc(Nc2nc3ncnc(NCCN4CCOCC4)c3[nH]2)cn1,-5,2,·
COc1ccc(-c2nc(NCc3cccnc3)c3[nH]cnc3n2)cn1,-15,8,·
O=C(NCc1cccc(C(F)(F)F)c1)c1ccnc(Nc2ccncn2)c1,0,3,·
CC(C)n1cnc2c(NC3CC3)nc(N3CCN(c4ccccn4)CC3)nc21,43*,14,>22
Cc1ccc(-c2ncn(-c3ccc(Nc4nccc(-c5ccc(N)nc5)n4)cc3)n2)cn1,4,-26,·
O=C(Nc1ccc(N2CCOCC2)cc1)c1cnc(NCCN2CCOCC2)s1,-1,0,·
Nc1nc(NCCOc2ccccc2)cc(Nc2cnccn2)n1,-1,1,·
FC(F)(F)c1cccc(CNc2nc(-c3ccccc3)nc3c2ncn3-c2ccsc2)c1,-25,-18,·
CCN(CC)c1nc(NCCc2ccc(O)cc2)nc(Nc2nccc3ccccc23)n1,-1,-26,·
